Compound activity deposited in PubChem by National Center for Advancing Translational Sciences (NCATS).
Mito fusion act = qHTS Assay for Small Molecule Inhibitors of Mitochondrial Division or Activators of Mitochondrial Fusion; hit rate 0.23% among 320,000; Potency, µM (highest dose often 46.1 µM), without a hit: at the top dose growth rescue (activation), most hits filed as activators; S. cerevisiae fusion-defective mutant growth rescue, CellTiterGlo 48 h; further: % of control where 0% means no effect; nearly all actives have a fitted effect of over 45% in size
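Yeast fusion mutant, YPEG (non-fermentable carbon), compound, 48 h at 37C non-permissive; CellTiterGlo added, 10 min RT, luminescence read. Rescued growth = division inhibition.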
Abeta yeast res = qHTS for compounds that reverse cellular toxicity of Amyloid beta (A-beta) peptide in yeast: Primary Screen. AID 1347071, 2019. Potency, µM (doses to about 46.1 µM), most hits filed as activators. hit rate 0.063% among 410,000. yeast expressing A-beta42, growth rescue, OD600, 48 h; response scale: 0% DMSO, 100% iron-clioquinol control; further: nearly all actives have a fitted effect of over 55% in size
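Yeast A-beta toxicity model in growth medium with pinned compounds, 48 h at 30 C; growth read as absorbance at 600 nm. Normalized to FeCl3/clioquinol equimolar mix (positive) and DMSO (negative).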
FUS suppressor = qHTS for Suppressors of FUS Proteinopathy: Primary screen using FUS-linked yeast assay; S. cerevisiae FUS-expressing, growth rescue, OD600, 24 h; Potency, µM (highest dose often 76.6 µM), actives largely listed as activators; hit rate 0.24% among 390,000;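 further: plate controls were DMSO vehicle for no effect and reference control for full effect; nearly all actives have a fitted effect of over 55% in size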
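Absorbance at 600 nm, taken 24hr after compound addition, measured rescue of FUS-yeast growth at 30C. Induction used 2% galactose with seeding at OD 0.005. Controls: CP55940 from 92uM final, DMSO only.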
aSyn rescue = qHTS of alpha-syn Inhibitors | Yeast expressing alpha-synuclein, growth rescue, BacTiter-Glo, 24 h | Potency, µM (highest dose often 46.1 µM), without a hit: at the top dose growth rescue (activation), hits mostly activators | hit rate 0.14% among 370,000 | AID 652106, 2013; further: % of control where 0% means no effect; nearly all actives have a fitted effect of over 65% in size
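Rescue of yeast growth: cells expressing toxic alpha-synuclein, induced in galactose at OD600 0.02, incubated with compound 24 h at 30 C. ATP luminescence quantified growth; inhibitors of toxicity appear as activators.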
TDP43 rescue = qHTS of TDP-43 Inhibitors | TDP-43 expressing yeast growth rescue, BacTiter-Glo, 24 h | Potency, µM (doses to about 46.1 µM), for inactives: top-dose growth rescue (activation), usual class: activators | hit rate 1.8% among 410,000 | AID 652104, 2013; further: % of control where 0% means no effect; nearly all actives have a fitted effect of over 50% in size
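Yeast expressing TDP-43 (pregrown in raffinose, seeded at OD600=0.02 in galactose medium) exposed to compounds 24 hr at 30 deg C. Growth read by BacTiter-Glo luminescence; rescue of toxicity appears as increased signal.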
The depositor's hits bear a star; i = inactive; ? = inconclusive; nt = no result given; [ ] = remark or other dose. Only some compounds are listed: those with a hit (about 2.2% of all), similar ones and a draw of the others. The call rests on the fitted dose curve; in most records, active means well fitted curve in the direction sought with a large enough effect; inconclusive means small, poorly fitted or top-dose-only effect, or another doubt; inactive means no such curve, though single readings can be large; an effect the other way counts as inactive or inconclusive. Potency means the concentration at half of the fitted maximal effect.

SMILES | Mito fusion act | Abeta yeast res | FUS suppressor | aSyn rescue | TDP43 rescue
COc1ccc(-c2cc(C(=O)N3CCN(c4ccccc4OC)CC3)c3cc(C(C)C)ccc3n2)cc1 | nt | i | i | nt | ?
COC(=O)c1sc(NC(=O)/C=C/c2ccc(OC)c(OC)c2)c(C(=O)OC)c1C | nt | i | i | nt | ?
CCCCn1c(O)c(C(C)=NCc2ccc(F)cc2)c(=O)[nH]c1=O | -2% | i | i | -5% | 20%
COc1ccc(C(=O)C(C)(C)NO)cc1 | 0% | ? | i | ? | 11µM*
COc1ccc(OC)c(/C=N/OC(=O)Nc2ccc(Cl)cc2)c1 | 3% | i | i | -15% | 18µM*
CC12CCC(=O)C=C1CCC1C2CCC2(C)C(O)CCC12 (stereo not given) | 13% | i | i | -1% | 27%
COc1ccc(NC(=O)c2ccco2)cc1NC(=O)COc1cccc(C)c1C | nt | i | i | nt | ?
COc1ccc(/C=C/c2nc(-c3ccccc3O)n(-c3ccccc3)n2)cc1OC | nt | i | i | nt | ?
N[C@@H](Cn1ccc(=O)c(O)c1)C(=O)O | -13% | nt | nt | 3% | nt
CCCCCCCCC(c1nc2cc(C)c(C)cc2[nH]1)n1c(=O)c(-c2ccccc2Br)nc2ccccc21 (stereo not given) | nt | i | i | ? | -12%
CC(C)(O)[C@H]1O[C@H]2CC[C@@]3(C)[C@@](O)(CC[C@H]4Cc5c([nH]c6ccccc56)[C@@]43C)C2=CC1=O | ? | ? | ? | 3% | 22µM*
CCOP(=O)(OCC)/C(C#N)=C/c1ccc(-c2ccc(F)cc2F)o1 | ? | i | i | 2% | 13%
Cc1ccc(CN(C)C(=O)c2cccc(S(=O)(=O)N3CCN(c4ccccc4)CC3)c2)cc1 | nt | i | nt | 15% | ?
Nc1ccc(CCN2CCN(c3cccc(C(F)(F)F)c3)CC2)cc1 | 9.2µM* | i | i | -5% | 8%
O=C(c1ccco1)c1cn(Cc2ccccc2Cl)c2ccccc12 | 0% | i | i | 3% | ?
CN1C(=O)C(=Cc2ccccc2Oc2ccc(Cl)c(F)c2)C(=O)N(C)C1=O | 5% | i[9.22 µM] | i | 5% | 22µM*
O=C(CCn1c(=O)oc2ccccc21)N1CCN(c2ccccc2Cl)CC1 | 15% | i | i | 7% | 13µM*
Cc1cccc(NC(=O)c2cc3c(=O)n4ccccc4nc3n2C)c1C | nt | i | i | nt | ?
O=C1c2ccccc2-n2nncc2C2c3cc(Br)ccc3CCN12 (stereo not given) | nt | i | i | -3% | 35µM*
NC(=O)c1ccc(NC(=O)c2cccn(Cc3ccccc3)c2=O)cc1 | nt | i | i | nt | 7%
N#Cc1ccccc1NC(=O)c1cccn(Cc2ccccc2)c1=O | nt | i | i | nt | 22µM*
N#Cc1ccccc1Cn1cc(C(=O)C2CC2)c2ccccc21 | 10% | i | i | 11% | 20µM*
O=C1c2ccccc2S(=O)(=O)c2cc(C(=O)N3CCN(c4c(Cl)cncc4Cl)CC3)ccc21 | nt | i | 20µM* | 0% | 13µM*
Clc1ccc(Cn2ccnc2)cn1 | -4% | i | i | 0% | 19%[9.22 µM]
O=C(Nc1ccc(Oc2ccc(Cl)cc2)c(Cl)c1)c1cc(I)cc(I)c1O | -28% | i | i | -7% | ?
SMILES | Mito fusion act | Abeta yeast res | FUS suppressor | aSyn rescue | TDP43 rescue
CCC12CN3CC(CC)(CN(C1)C3c1cccnc1)C2=O (stereo not given) | -6% | i | i | 2% | 6%
CN1CCC(N(C)c2nc(-c3ccc([N+](=O)[O-])cc3)nc3ccccc23)CC1 | -4% | i | nt | 1% | -13%
O=C1N(c2ccc(Cl)cc2)C(c2cccnc2)N2CCCN12 (stereo not given) | 3% | i | i | ? | 35µM*
Cc1ccc2c(c1)NP(=S)(Oc1ccccc1)N2 (stereo not given) | nt | i | i | ? | 35µM*
COc1ccc2c(c1)NP(=S)(Oc1ccccc1)N2 (stereo not given) | 4% | i | i | 5% | 26%
C[C@]12CC[C@@H](O)C[C@@H]1CC[C@@H]1[C@@H]2CC[C@]2(C)C(=O)CC[C@@H]12 | -12% | i | i | 1% | 18µM*
Cc1ccccc1CS(=O)(=O)Cc1ccc(C(=O)N2CCC3(CC2)OCCO3)o1 | 4% | i | i | 3% | -7%
O=C1NC(=S)NC(=O)C1=Cc1ccc(OCc2ccccc2)cc1 | nt | ? | i | -67% | 18µM*
CCC(=O)O[C@H]1CC[C@H]2[C@@H]3CCC4=CC(=O)CC[C@]4(C)[C@H]3CC[C@]12C | nt | i | i | 1% | 14µM*
Clc1ccc(CCC(Cn2ccnc2)Sc2c(Cl)cccc2Cl)cc1 (stereo not given) | 0.56µM* | i | i | ? | -25%
CCCCn1c(O)c(C(CC)=NCc2ccc(F)cc2)c(=O)[nH]c1=O | 0% | i | ? | 5% | 22µM*
Cn1ccc2c(-c3ccc(F)nc3)cc3c(c21)C1CCC3C1 (stereo not given) | nt | i | i | -22% | ?
CCC(=O)c1cn(Cc2ccccc2C#N)c2ccccc12 | 3% | i | i | 5% | 25µM*
CCCCCCCCN1C(=O)[C@H](CC(=O)NCCc2ccccc2OC)C[C@@]2(C(=O)OC)CCCCC=C12 | nt | i | ? | ? | ?
COC(=O)C1=C(c2ccc(F)cc2F)C[C@@H]2CC[C@H]1N2C(=O)N1CCC(O)(c2ccc(Cl)cc2)CC1 | ? | ? | ? | ? | 20µM*
O=C(Nc1ccc2c(c1)OCCO2)c1cccn(Cc2ccccc2)c1=O | nt | i | i | nt | 20µM*
COc1nnc(-c2ccc(N3CCCCC3)c(NC(=O)c3ccccc3)c2)c2ccccc12 | nt | i | i | nt | ?
Cn1cnc([N+](=O)[O-])c1Sc1ccc([N+](=O)[O-])cc1 | -5% | i | i | -18% | 20µM*
CN(CC1COc2ccccc2O1)c1nc(-c2cccnc2)nc2ccccc12 (stereo not given) | 8% | i | i | -16% | 8.9µM*
COc1ccc(S(=O)(=O)Cc2ccc(C(=O)N3CCC4(CC3)OCCO4)o2)cc1 | -1% | i | i | -8% | 2.5µM*
CC(C)(C)C(=O)C(Oc1ccc(Cl)cc1)n1cncn1 (stereo not given) | nt | i | i | ? | 11µM*
C/C=C/C(=O)OCC(=O)Nc1ccc(OC)c(Cl)c1 | -7% | i | i | 4% | ?
Cc1cccc(C)c1NC(=O)c1cccn(Cc2ccc3c(c2)OC(F)(F)O3)c1=O | ? | i | ? | 1% | 20µM*
